Screening results as filed in PubChem BioAssay.
The list is not random: actives were taken first. Their share in the collection is about 16%.
uPA surface inh: qHTS for Inhibitors of Cell Surface uPA Generation; Potency, µM (doses to about 38.3 µM), hits mostly inhibitors; actives 0.31% (n = 330,000); cell surface uPA generation assay, qHTS; active = well fitted inhibition curve with a large enough effect; inconclusive = small, poorly fitted or top-dose-only effect; inactive = no such curve, though single readings can be large or run the other way; tested in mouse RAW 264.7 cells; note: nearly all actives have a fitted effect of over 55% in size
DT40 TDP1 CPT: qHTS for Inhibitors of human tyrosyl-DNA phosphodiesterase 1 (TDP1): qHTS in cells in presence of CPT; actives 12% (n = 420,000); chicken DT40 Tdp1-/-;hTDP1 cells + 20 nM CPT, ATP luminescence, 48 h; Potency, µM (doses to about 46.2 µM), actives largely listed as inhibitors; note: nearly all actives have a fitted effect of over 55% in size
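Cell growth measured by CellTiter-Glo luminescence after a minimum 48 h, 37 C compound exposure with 20 nM CPT in Tdp1-knockout DT40 cells stably expressing hTDP1, seeded 400/well; qHTS titration format.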
miR-21 act: qHTS Assay for Modulators of miRNAs and/orActivators of miR-21; Potency, µM (doses to about 38.3 µM), actives largely listed as activators; 340,000 tested, under 10 active; AID 2288, 2010; HeLa miR-21 FLuc reporter, luciferase, 48 h;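 note: miR-21 action dims this reporter so a rising signal means less miR-21 action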
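Using DMEM plus 10% FBS, HeLa miR-21-FLuc cells are incubated with test compounds (final up to about 40uM) for 48 hours; firefly luciferase signal is then imaged following reagent-mediated lysis.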
TDP1 block: qHTS Assay for Inhibitors of Tyrosyl-DNA Phosphodiesterase (TDP1); Tyrosyl-DNA phosphodiesterase 1 (Homo sapiens), Q9NUW8; recombinant TDP1, AlphaScreen DNA substrate cleavage; AID 485290, 2010; Potency, µM (doses to about 130 µM), most hits filed as inhibitors; actives 0.28% (n = 350,000); note: nearly all actives have a fitted effect of over 40% in size
Target sequence (Q9NUW8 whole entry, looked up): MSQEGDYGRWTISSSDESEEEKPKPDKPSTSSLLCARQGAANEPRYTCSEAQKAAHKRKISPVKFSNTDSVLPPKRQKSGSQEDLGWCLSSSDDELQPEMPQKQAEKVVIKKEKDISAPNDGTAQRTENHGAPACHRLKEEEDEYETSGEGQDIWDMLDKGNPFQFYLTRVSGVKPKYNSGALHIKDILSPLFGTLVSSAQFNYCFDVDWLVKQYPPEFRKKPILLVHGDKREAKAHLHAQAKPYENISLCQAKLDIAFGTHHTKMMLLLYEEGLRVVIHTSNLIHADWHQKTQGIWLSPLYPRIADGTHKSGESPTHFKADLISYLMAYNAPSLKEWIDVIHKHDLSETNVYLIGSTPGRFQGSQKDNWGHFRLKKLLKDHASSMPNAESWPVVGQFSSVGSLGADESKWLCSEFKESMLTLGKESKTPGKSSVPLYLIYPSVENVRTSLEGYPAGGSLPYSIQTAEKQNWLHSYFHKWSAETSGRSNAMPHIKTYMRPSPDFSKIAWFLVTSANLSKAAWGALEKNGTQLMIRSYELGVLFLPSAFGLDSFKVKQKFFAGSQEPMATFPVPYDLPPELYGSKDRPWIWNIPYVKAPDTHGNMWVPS
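Recombinant human Tdp1 (E. coli-expressed, 1 nM final) preincubated with compounds 15 min at room temperature, then 5'-biotin/3'-phosphotyrosine-FITC DNA substrate (15 nM final) added for 5 min. AlphaScreen beads (10 ug/ml final) added 10 min; cleavage lowers signal.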
TDP1 cell noCPT: qHTS for Inhibitors of human tyrosyl-DNA phosphodiesterase 1 (TDP1): qHTS in cells in absence of CPT; DT40 Tdp1-/- hTDP1 cells, no CPT, ATP luminescence, 48 h; Potency, µM (doses to about 46.2 µM), most hits filed as inhibitors; actives 15% (n = 420,000); note: nearly all actives have a fitted effect of over 55% in size
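Stably hTDP1-transfected Tdp1-null chicken DT40 cells were treated with library compounds minus camptothecin and grown for at least 48 hr at 37 °C, after which cellular ATP was quantified by luminescence.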
A number is an active result; 0 = inactive; ? = inconclusive; - = not tested or not shown. Unless noted, calls come from the whole dose curve; as a rule, active = well fitted curve in the direction sought with a large enough effect; inconclusive = small, poorly fitted or top-dose-only effect, or another doubt; inactive = no such curve, though single readings can be large; an effect the other way counts as inactive or inconclusive.

SMILES	uPA surface inh	DT40 TDP1 CPT	miR-21 act	TDP1 block	TDP1 cell noCPT
COc1ccc(N(C)S(=O)(=O)c2cccc(C(=O)NCC(c3cccs3)N(C)C)c2)cc1 (stereo not given)	0	?	-	-	0
COc1ccc(NC(=O)CN2C(=O)NC3(CC(C)CC(C)(C)C3)C2=O)cc1S(=O)(=O)N1CCCCC1 (stereo not given)	0	?	-	-	?
CCCCCCSc1ccc([C@H]2N[C@@](CC(C)C)(C(=O)OC)[C@H]3C(=O)N(CC)C(=O)[C@@H]23)cc1	0	20.6µM	-	0	20.6µM
CO/N=C/c1ccc(N2CCN(C(=O)c3ccc(F)cc3)CC2)c([N+](=O)[O-])c1	0	15µM	0	0	15µM
COc1ccccc1CNc1ccc(-c2nc(C)no2)cc1[N+](=O)[O-]	-	7.3µM	0	0	7.3µM
CCOc1ccc(NC(=O)CSc2cn(CC(=O)N3CCOCC3)c3ccccc23)cc1	-	?	0	0	0
O=C(Nc1cc(Cl)ccc1N1CCOCC1)C1CC1	0	0	-	0	0
O=C(CS(=O)(=O)Cc1ccccc1)N1CCN(c2cccc(C(F)(F)F)c2)CC1	0	?	0	0	?
CC(C)c1ccc(C2C(C(=O)c3ccco3)=C(O)C(=O)N2CCN2CCOCC2)cc1 (stereo not given)	0	0	0	0	0
N#CCC(=O)Nc1ccc(C(=O)OCC(=O)c2ccc3c(c2)NC(=O)CO3)cc1	0	0	-	-	0
COc1ccc(S(=O)(=O)Cc2ccccc2)cc1N	0	9.2µM	0	0	?
CCCCCCCNC(=O)C1(CC2CC(c3cccc(Br)c3)=NO2)CCN(C(=O)C2CCCC2)CC1 (stereo not given)	0	20.6µM	-	0	?
COc1cccc(N2CC(NS(=O)(=O)c3ccc4ccccc4c3)CC2=O)c1 (stereo not given)	0	0	-	-	29µM
COc1ccccc1N1CCN(C(=O)Nc2cn(CC(C)C)c(=O)c3ccccc23)CC1	-	?	0	0	?
COc1cc(NC(=O)CN2C(=O)C(c3ccccc3)=NC2(C)C)cc(OC)c1	0	0	0	0	0
Cc1ccc([N+](=O)[O-])cc1NC(=O)CN(c1ccccc1)S(=O)(=O)N(C)C	-	0	0	0	0
COc1ccccc1CNC(=O)c1ccc(CSc2nc3ccncc3n2Cc2cccc(F)c2)cc1	-	?	0	0	18.4µM
COc1ccc(OC)c(NC(=O)/C=C/c2ccc(S(=O)(=O)N3CCOCC3)cc2)c1	0	26µM	-	0	?
COC(=O)c1ccc(C(NC(=O)OCc2ccccc2)/C(I)=C/[C@@H](C)C(=O)NCc2ccncc2)cc1 (stereo not given in full)	-	-	-	0	-
OCCN1CCN(c2nc(NCc3ccco3)c3ccccc3n2)CC1	0	0	0	0	0
CO/N=C/c1ccc(N2CCN(C(=O)c3ccc(Cl)cc3Cl)CC2)c([N+](=O)[O-])c1	-	10µM	0	0	5.8µM
c1nc(NCC2(N3CCOCC3)CCCCC2)c2ccsc2n1	0	11.6µM	0	0	18.4µM
COc1cc(/C=N/NC(N)=S)ccc1OCC(=O)Nc1ccc(C)cc1	0	?	0	0	0
COc1ccc2oc(C(=O)N3CCN(C(c4ccccc4)c4ccccc4)CC3)c(C)c2c1	0	?	-	0	18µM
CCc1ccc(CNC(=O)c2ccc(-c3nc(CS(=O)(=O)c4ccccc4)c(C)o3)cc2)cc1	-	14.6µM	0	0	?
SMILES	uPA surface inh	DT40 TDP1 CPT	miR-21 act	TDP1 block	TDP1 cell noCPT
CCOc1ccc(C2CC(=O)Nc3cc4c(cc32)OCO4)cc1OC (stereo not given)	-	0	0	0	?
CCCCNC(=O)COC(=O)CCC(=O)c1ccc(Cl)cc1	0	0	0	0	0
Cc1cc(C(=O)CSc2nnc(-c3ccc(F)cc3)o2)c(C)n1CC1CCCO1 (stereo not given)	0	?	0	0	21µM
Clc1ccc2c(NCc3ccco3)ncnc2c1	0	15µM	0	0	13µM
COc1c(Cl)cc(Cl)cc1C(=O)Nc1ccc(CN2CCCCC2)cc1	0	?	0	0	16µM
Cc1ccc2ncnc(NCc3ccco3)c2c1	-	7.1µM	-	0	4.5µM
CN(C)NC(=S)Nc1ccc(S(=O)(=O)N2CCCCC2)cc1	0	0	0	0	?
CC(/C=N/N1CCN(c2ccccc2)CC1)=C\c1ccco1	0	0	0	0	0
CC(Oc1cccc(Cl)c1)C(=O)Nc1ccccc1C(=O)N1CCCCC1 (stereo not given)	0	23µM	-	0	?
O=C1CSC(=Nc2cc(Cl)ccc2Cl)N1	-	0	0	0	0
CCOC(=O)c1c(C)nc(C)c(C(=O)OCC)c1-c1ccccc1	-	0	0	0	0
COc1ccc(CCN2C(=O)CC(C(C)c3ccccc3)C2=O)cc1OC (stereo not given)	0	0	0	0	0
CN1CCN(S(=O)(=O)c2cccc(C(=O)Oc3ccc(C(C)(C)C)cc3)c2)CC1	0	?	-	0	?
O=C(CN1C(=O)NC2(CCCC2)C1=O)OCCOc1ccc(Br)cc1	0	14.6µM	-	0	18.4µM
CCN1CCN(C(=O)CN(c2cc(OC)ccc2OC)S(C)(=O)=O)CC1	0	0	0	0	0
CC(=O)C[C@H](c1ccccc1)c1c(O)c2ccccc2oc1=O	-	-	-	0	-
OCc1cnc(SCc2ccccc2)n1Cc1ccccc1	0	?	0	0	16µM
Cc1ccc(S(=O)(=O)N(CC(=O)Nc2cccnc2)c2cccc(Br)c2)cc1	?	?	0	0	16µM
CCC(C)Sc1ccc([C@H]2N[C@@](C)(C(=O)OC)[C@H]3C(=O)N(C)C(=O)[C@@H]23)cc1 (stereo not given in full)	0	0	-	0	?
COc1ccc(Cn2c(=O)c3oc4ccccc4c3n(Cc3cccc(F)c3)c2=O)cc1	-	?	0	0	?
COc1cc(C(C(=O)NC2CCCCC2)N(Cc2cccs2)C(=O)Cc2c[nH]c3ccccc23)cc(OC)c1OC (stereo not given)	0	23µM	0	0	21µM
O=C(N/N=C/c1sc2ccccc2c1O)c1ccccc1	0	0.92µM	0	0	0.651µM
COc1ccc(C(O)c2ncc(-c3ccccc3OC)[nH]2)cc1F (stereo not given)	-	0	-	-	0
Cc1nc(-c2ccc(F)cc2)sc1CCNC(=O)c1ccccc1	-	15µM	0	0	23µM
Cc1ccc(NC(=O)[C@H](C)NC(=O)C2CCN(C(=O)[C@H](CC(C)C)NC(=O)OC(C)(C)C)CC2)cc1	0	0	0	-	0
CC(=O)N1c2ccc(S(=O)(=O)N3CCC(C(=O)NCc4ccccc4Cl)CC3)cc2CC1C (stereo not given)	0	0	0	0	?
O=C(O)/C=C/C(=O)Nc1ccccc1SC(F)(F)F	?	7.3µM	0	0	21µM
